Experimental data from ChEMBL document CHEMBL1157539, “Thousands of chemical starting points for antimalarial lead identification” (Nature, 2010).

Tested on: HepG2
Test: GSK_TCMDC: Percent inhibition of human HepG2 cell line. Test compounds present at 10uM.
Format: functional

| SMILES | Inhibition |
| --- | --- |
| CN1CCCC1CCNCc1cccc(-c2cnc(N(C)C3CCCCC3)nc2)c1 (stereo not given) | 98% |
| C#CCNC(=O)c1ccc(-c2ccnc(Nc3cccc(CCCN4CCOCC4)c3)n2)s1 | 54% |
| Cl.c1cc(COc2ccc(C3=NCCN3)cc2)nc(COc2ccc(C3=NCCN3)cc2)c1 | 8% |
| CCCc1ccc(NC(=O)c2cccc(CN3CCCN(Cc4cccc(O)c4)CC3)c2)cc1.O=C(O)C(F)(F)F | 15% |
| Cc1cnc(N2CCN(CCCN3CCCC3)CC2)nc1Oc1ccc(-n2ccnc2)cc1.O=C(O)C(F)(F)F | 12% |
| N#Cc1cccc(CN2CCCN(Cc3ccc(C(=O)Nc4ccc(Cl)cc4)cc3)CC2)c1.O=C(O)C(F)(F)F | 48% |
| CN(C)CCOc1ccc2nc(-c3cccc(OCc4ccccc4)c3)[nH]c2c1C#N | 48% |
| Cn1nc(-c2ccc(NC(=O)Nc3cc(C(F)(F)F)ccc3F)c(F)c2)c2cnc(NCCCn3ccnc3)nc21.O=C(O)C(F)(F)F | 45% |
| Cc1noc(C)c1-c1ccc2c(Nc3ccc(C(F)(F)F)cc3)c(C(N)=O)cnc2c1.Cl | 1% |
| Cl.O=c1cc(NCCCNCc2ccc(Cl)c(Cl)c2)[nH]c2ccc(Cl)cc12 | 11% |
| CC(C)Cn1c(Sc2ccc(C#N)c([N+](=O)[O-])c2)nnc1-c1cccs1 | 9% |
| O=C(c1cncc(-c2ccccc2)c1)N(Cc1cncn1Cc1ccccc1F)CC1CC1 | 0% |
| CN(C)CC(=O)Nc1ccc(Nc2nccc(NCC(O)c3ccccc3)n2)cc1 (stereo not given) | 0% |
| Cl.Oc1c(Cl)cc(-c2ccccc2)cc1CNC1CCCCC1 | 5% |
| COc1cc(NC(=O)/C=C/c2cc(F)cc(F)c2F)cc(OCCN2CCC(O)(c3ccccc3)CC2)c1.O=C(O)C(=O)O | 54% |
| COc1cc2c(c(Cl)c1OC)CCN(Cc1ccccc1)CC2c1ccc(C(N)=O)cc1 (stereo not given) | 7% |
| COc1ccc(S(=O)(=O)NCCC2CCN(CCCCCNC(=O)C=Cc3ccc(Cl)c(Cl)c3)CC2)cc1 | 36% |
| CCOc1ccccc1C1CCN(CCCCNC(=O)c2ccc(NC(=O)c3ccc(Cl)cc3)cc2)CC1 | 13% |
| Cc1ccc(F)c(OCC2CCCN(c3ccc(C(=O)NC4CC4)cn3)C2)c1 (stereo not given) | 3% |
| O=C(Nc1ccc(C(=O)Oc2ccc(-c3ccccc3)cc2)cc1)N[C@@H](Cc1ccc(O)cc1)C(=O)NC1CCN(Cc2ccc(O)cc2)C1.O=C(O)C(F)(F)F (stereo not given in full) | 0% |

| SMILES | Inhibition |
| --- | --- |
| Cl.N=C(N)NN=Cc1cc([N+](=O)[O-])ccc1Sc1ccccc1CO | 25% |
| COc1ccc(-c2csc3ncnc(Cl)c23)cc1OC | 0% |
| CCOC(=O)c1c(C)noc1Nc1cccc(C)c1C | 8% |
| Cc1nc(C)c(-c2ccc(Oc3ccc(Cl)cc3Cl)cc2)c(O)c1Br | 3% |
| O=C(Cc1ccccc1)NC1(c2ccccc2)CCN(CCc2c[nH]c3ccc(F)cc23)CC1 | 29% |
| O=C(O)C(F)(F)F.O=C(c1ccccc1)N(Cc1ccccc1-c1ccc(CNCCc2ccccc2)cc1)C1CCN(Cc2ccccc2)CC1 | 95% |
| Cl.Nc1ccnc2ccc(OCCCCCCc3ccccc3)cc12 | 96% |
| O=C(O)C1CC(=O)N(c2ccc(Cl)cc2)C1 (stereo not given) | 51% |
| CN1CCN(c2ccnc3ccc(NC(=O)Nc4cccc(C#N)c4)cc23)CC1 | 11% |
| COc1ccc(S(=O)(=O)NCC2CCCN(CCCCCNC(=O)/C=C/c3ccc(Cl)c(Cl)c3)C2)cc1 (stereo not given) | 53% |
| NC(Cc1cccc(I)c1)C(=O)NCC1CCCO1.O=C(O)C(F)(F)F (stereo not given) | 52% |
| COc1cccc(C(=O)Nc2nc3c(s2)CCN(Cc2ccccc2N2CCNCC2)CC3)c1.O=C(O)C(F)(F)F | 7% |
| Cc1ccc2c(N/N=C/c3ccccc3[N+](=O)[O-])cc(C)nc2c1 | 13% |
| C=C(C)C1CC=C(CN2CCCC(n3ccc4cc(NC(=O)c5ccco5)ccc43)CC2)CC1 (stereo not given) | 13% |
| CC(C)CCN1CCCN(Cc2cccc(NC(=O)c3ccc(-c4ccccc4)cc3)c2)CC1.O=C(O)C(F)(F)F | 27% |
| COC1(C)Oc2ccc3cccc([N+](=O)[O-])c3c2C1=O (stereo not given) | 3% |
| CCCCCCOc1ccc(C(=O)NCCC2CCN(CCCCCNC(=O)C=Cc3ccc(Cl)c(Cl)c3)CC2)cc1 | 13% |
| COc1ccccc1-n1ccnc1SCC(=O)Nc1cc(C(F)(F)F)ccc1Cl | 0% |
| Oc1ccc(C=NNC(S)=Nc2cccc3ccccc23)c(O)c1 | 8% |
| CCNc1cc(C)nc(Nc2ccc(NC(=O)c3ccco3)cc2)n1 | 24% |
